In PubChem BioAssay AID720518 (National Center for Advancing Translational Sciences (NCATS), 2013) one finds Potency data, which are given here for 15 molecules.

This assay can be described thus: qHTS for Inhibitors of Cell Surface uPA Generation: Wild-type Protective Antigen (WT-PrAg) Counterscreen for Cherry-picked Compounds. (In general: qHTS replaces the single test concentration by a dilution series.)

Each structure is given as a SMILES string. Inconclusive results are not listed. A call without a number means that no potency is given here. Activity calls are given as the source filed them. Calls follow the shape of the full dose curve.

As to `Cc1cc(=O)n2nc(N3CCCC(C(=O)NCc4ccc(Cl)cc4)C3)sc2n1` (stereo not given), the Potency result was “inactive”. For `O=C(O)c1cc(N=Nc2c(O)[nH]c3ccc([N+](=O)[O-])cc23)ccc1Cl` the value was “inactive”. For `CC(O)[C@H]1CNC(=O)C(=O)N1CCc1cccc(F)c1` (stereo not given in full) the value was “inactive”. For `Cc1ccc([C@H]2C(C(=O)O)=CC[C@@H](c3cccc(C)c3)N2S(=O)(=O)c2ccc(C)cc2)cc1` the value was “inactive”. As to `CCOC(=O)C1=CC[C@@H](c2cc3ccc(OC)cc3n2C)N(S(=O)(=O)c2ccc(C)cc2)[C@H]1C(=O)OCC`, the Potency result is “inactive”. For `Cc1ccc(C)c(N2N=C(C(=O)N(CC(C)C)c3c(N)n(Cc4ccccc4)c(=O)[nH]c3=O)CCC2=O)c1` the value was “inactive”. `COc1ccc(-n2nc(C(=O)Nc3cc(OC)c(OC)c(OC)c3)c3ccccc3c2=O)c(OC)c1`: the Potency entry is “inactive”. For `Cc1ccc(OCc2cc(C(=O)N(C)Cc3cc(C4CC4)n[nH]3)no2)cc1C` the value was “inactive”; for `COc1ccc(-c2cc(-c3ccccc3)nc3ncnn23)cc1`, “inactive”; for `CCOC(=O)C(CC)n1cnc2c(nnn2-c2ccccc2)c1=O` (stereo not given), “inactive”. Consider `O=c1[nH]c(=O)n(CCc2ccccc2)c(O)c1C=NC1CC1`, for which the Potency entry was “inactive”.

On to `O=C(NCCN1CCOCC1)c1ccc2c(c1)N(Cc1ccc(Cl)cc1)CCS2`, for which the Potency entry is “inactive”. The result for `CC(C)(C)OC(=O)N(Cc1ccccc1)Cc1ccccc1OCc1cccc(NC(=O)C2CC2)c1` reads “inactive”; that for `COc1ccc(N2CCN(C(=O)COc3ccc4c(C)c(C)c(=O)oc4c3C)CC2)cc1`, “inactive”. For `CCN(C(=O)c1c(C)noc1C)c1c(N)n(Cc2ccccc2)c(=O)[nH]c1=O` the value was “inactive”.
